Results from PubChem BioAssay (NCATS).
A number with no mark means an inactive call. Results filed as inconclusive are left out. The source made the active and inactive calls. Unless noted, calls come from the whole dose curve; as a rule, active = well fitted curve in either direction with a large enough effect (not every such curve was filed as active); inconclusive = small, poorly fitted or top-dose-only effect, or another doubt; inactive = flat fitted curve, though single readings scatter.

Legend:
[1] = molecular target: Lysosomal acid glucosylceramidase (Homo sapiens) (UniProt P04062); experiment: Glucocerebrosidase-p2 (AID 348; in the data active = potency below about 10 µM; note: potency is the fitted concentration of half-maximal effect); conditions: purified GBA, blue fluorogenic substrate, 40 min
How it was run: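 Compounds titrated from 0.6 nM upwards against 0.2 nM enzyme in pH 5.9 citric acid/KH2PO4, taurocholate, tween-20; blue fluorogenic substrate 80 uM, 40 min room temperature, stopped and read Ex 365/Em 440 for AC50.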

[2] = AP1 Signaling Pathway (AID 357); conditions: ME-180 AP-1-bla reporter, EGF-induced, beta-lactamase ratio, 5 h; at 7.69 µM (top of the series) unless noted;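 note: ME-180 reporter cells stimulated with EGF at its EC50 level; % is set by controls: 0 for no effect and ±100 for the full control effect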
How it was run: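 Read-out was the 460nm/530nm emission ratio (excitation 405nm) after CCF4 loading for 2.5 hours at room temperature. Cells carried an AP-1-driven beta-lactamase reporter, were stimulated with EC50 EGF plus compound for 5 hours, and AC50 values came from titrations.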

[3] = molecular target: Cytochrome P450 1A2 (Homo sapiens) (UniProt P05177); experiment: p450-cyp1a2 (AID 410; calls by dose curve; note: potency is the fitted concentration of half-maximal effect;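 for activity change, negative = inhibition: -100% = full effect of reference inhibitor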); conditions: recombinant CYP1A2, luciferin-ME demethylation, luminescence; series mostly up to 57 µM
How it was run: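 Human CYP1A2 (20nM) demethylated Luciferin-ME at its Km (100uM) in 100mM KPO4. After 10 min compound preincubation, NADPH regeneration ran the reaction 60 min at room temperature. Luciferin was read by luminescence, normalized to 57 uM furafylline.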

[4] = molecular target: Glucocorticoid receptor (Homo sapiens) (UniProt P04150); experiment: GR-GFP Redistribution (AID 450;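 active = compounds whose dose series gives a full or clear partial fitted curve of increased nuclear translocation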; note: potency is the fitted concentration of half-maximal effect); conditions: U2OS GR-GFP nuclear translocation, laser cytometry, 2 h
[5] = molecular target: Glucocorticoid receptor (Homo sapiens) (UniProt P04150); experiment: GR-EFC Redistribution (AID 451; calls by dose curve; note: potency is the fitted concentration of half-maximal effect); conditions: CHO-K1 GR-EFC translocation, beta-gal luminescence, 2 h
How it was run: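 CHO-K1 cells expressing nuclear EA and GR-ED fragments of b-gal; compounds titrated up to 46 uM final, 2 h at 37 C. GR nuclear translocation read as complemented b-gal luminescence after 1 h RT detection.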

[6] = molecular target: Mitogen-activated protein kinase 10 (Mus musculus) (UniProt Q61831); experiment: JNK3 AlphaScreen Assay (AID 530); conditions: JNK3 lysate, c-Jun phosphorylation; series mostly up to 57.1 µM;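 note: kinase came from lysate of stimulated human HepG2 cells; signal reports phosphorylation of biotinylated GST-cJun 1-79 at Ser73 with 10 µM ATP; % is set by controls: 0 for no effect and ±100 for the full control effect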
How it was run: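 qHTS format: compounds tested as titrations against IL-1beta/TNF-alpha-activated HepG2 lysate JNK3 with biotin-GST-cJun substrate and 10 uM ATP at room temperature. Loss of anti-phospho-cJun AlphaScreen signal indicates inhibition.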

[7] = molecular target: 3',5'-cyclic-AMP phosphodiesterase 4B (Homo sapiens) (UniProt Q07343); experiment: qHTS Assay for Inhibitors of PDE-IV (AID 607; active = well fitted activation curve with a large enough effect in the main read-out, with a control signal flat, not every such curve was filed as active; note: % of control where 0% means no effect); conditions: HEK293 ACTOne CNG channel cells, membrane potential fluorescence; series mostly up to 22.9 µM
How it was run: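 The readout is membrane depolarisation from a cAMP-sensing CNG channel, detected with a potential dye at ex 535/em 590. Cells were HEK293-derived (endogenous PDE-IV) at 1000 cells/well, titrated up to 22.9 uM final.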

[8] = molecular target: Cytochrome P450 3A4 (Homo sapiens) (UniProt P08684); experiment: qHTS Assay for Activators of Cytochrome P450 3A4 (AID 885; active = well fitted curve in the direction sought with a large enough effect; an effect the other way counts as inactive or inconclusive; note: nearly all actives have a fitted effect of over 65% in size); conditions: recombinant CYP3A4, Luciferin-PPXE luminescence, 60 min; series mostly up to 57.1 µM
How it was run: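 Steps: enzyme/substrate mix dispensed; compound added, 10 min RT; NADPH regeneration solution added, 60 min RT; luciferin detection buffer stops reaction; 20 min later luminescence measured.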

[9] = qHTS Assay for Identification of Small Molecule Agonists for Hypoxia Response Element Signaling Pathway (AID 914; active = well fitted activation curve with a large enough effect in the signal ratio, with a control signal flat, not every such curve was filed as active; the % refers to the signal ratio; note: potency is the fitted concentration of half-maximal effect; for activation: % of control where 0% means no effect); conditions: ME-180 HRE-bla reporter, beta-lactamase ratio, CoCl2, 17 h; activation: hits give high values
How it was run: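 Reporter activity (beta-lactamase, CCF4 460nm/530nm ratio) in HRE-bla ME-180 cells is recorded after 17 h compound exposure with EC50 CoCl2 at 37 degrees Celsius. AC50 values come from titration data.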

[10] = Primary qHTS for small molecule stabilizers of the endoplasmic reticulum resident proteome: Secreted ER Calcium Modulated Protein (SERCaMP) assay (AID 1508630; active = well fitted curve in the direction sought with a large enough effect; an effect the other way counts as inactive or inconclusive; note: % is set by controls: 0 for no effect and ±100 for the full control effect); conditions: SH-SY5Y GLuc-SERCaMP (Gaussia luciferase released on ER calcium loss) secretion, thapsigargin, luminescence; series mostly up to 38.4 µM
How it was run: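 GLuc-SERCaMP-expressing SH-SY5Y cells, pretreated 16 h with compound, are challenged with thapsigargin to empty ER calcium stores; after 4 h, coelenterazine is added directly to the medium and luminescence is imaged.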

[11] = molecular target: Cytochrome P450 3A4 (Homo sapiens) (UniProt P08684); experiment: qHTS Assay for Inhibitors and Substrates of Cytochrome P450 3A4 (AID 884; active = well fitted curve in the direction sought with a large enough effect; an effect the other way counts as inactive or inconclusive; note: potency is the fitted concentration of half-maximal effect; nearly all actives have a fitted effect of over 50% in size); conditions: recombinant CYP3A4, Luciferin-PPXE luminescence; series mostly up to 57.1 µM
How it was run: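 20 nM human CYP3A4 with 25 uM Luciferin-PPXE (at KM) in 200 mM KPO4, preincubated 10 min with compound; NADPH regeneration started a 60 min RT reaction. Luciferin detected by luminescence, normalized to 57 uM ketoconazole as full inhibition.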

[12] = Confirmation and Secondary Assay for Modulators of Hemoglobin Beta Chain Splicing at IVS2 654 locus (AID 910; active = well fitted curve in the direction sought with a large enough effect; an effect the other way counts as inactive or inconclusive;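 note: HeLa cells stably carrying EGFP split by mutant beta-globin IVS2-654 intron; % of control where 0% means no effect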); conditions: HeLa EGFP-654 splicing reporter, GFP fluorescence, 48 h; series mostly up to 38.3 µM
How it was run: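 HeLa cells stably expressing EGFP interrupted by β-globin IVS2-654 intron, seeded overnight in Opti-MEM/2% FCS, then treated 2 days at 37 °C. Restored splicing read as total peak GFP intensity per well by laser scanning cytometry (488 nm excitation, 500–520 nm emission); 500 nM antisense PNA as control.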

[13] = Confirmation and Secondary Assay for Modulators of Hemoglobin Beta Chain Splicing at IVS2 705 locus (AID 930; active = well fitted curve in the direction sought with a large enough effect; an effect the other way counts as inactive or inconclusive;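 note: HeLa cells stably expressing the EGFP-705 splicing reporter; GFP fluorescence per well restored by corrected splicing of the IVS2-705 intron in EGFP; % of control where 0% means no effect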); conditions: HeLa EGFP-705 splicing reporter, GFP fluorescence, 48 h; series mostly up to 38.3 µM
How it was run: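 Stable HeLa line with EGFP disrupted by mutant beta-globin intron 2 (705). Overnight attachment, then 2 days of compound at 37C, 5% CO2. Signal: peak GFP intensity summed over objects 5-250 µm.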

[14] = molecular target: Ubiquitin carboxyl-terminal hydrolase 1 (Homo sapiens) (UniProt O94782); experiment: Inhibitors of USP1/UAF1: Pilot qHTS (AID 504865; active = well fitted curve in the direction sought with a large enough effect; an effect the other way counts as inactive or inconclusive;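 note: rhodamine fluorescence freed from ubiquitin-rhodamine substrate followed over time; top concentration of the series differs between compounds; % is set by controls: 0 for no effect and ±100 for the full control effect; nearly all actives have a fitted effect of over 35% in size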); conditions: purified USP1/UAF1, Ub-rhodamine cleavage fluorescence; series mostly up to 54.9 µM
How it was run: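 1nM USP1/UAF1 + cpd, 15 min RT; start w/ Ub-Rho 150nM final; kinetic FL 480/540 nm, 6 reads q60 s. Buffer 50mM HEPES pH 7.8, 0.5mM EDTA, 1mM TCEP, 0.01% Tween-20, 0.1 mg/ml BSA.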

[15] = NFAT Signaling Pathway (AID 444); conditions: Jurkat NFAT-bla M1, carbachol, beta-lactamase ratio, 5 h; at 7.69 µM (top of the series) unless noted;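 note: carbachol stimulus at about its EC50 of 1 µM final; % is set by controls: 0 for no effect and ±100 for the full control effect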
How it was run: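 Jurkat cells with NFAT-driven β-lactamase reporter and co-expressed M1 receptor, stimulated with carbachol (final 1 uM, ~EC50), compound titration, 5 h at 37 °C. CCF4 loaded 1 h at RT; 460/530 nm ratio gave %activity and AC50.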

[16] = Stat Signaling Pathway (AID 446); conditions: ME-180 SIE beta-lactamase reporter, IL-6 stimulated, 5 h; at 7.69 µM (top of the series) unless noted
How it was run: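 Screening format detects activators and inhibitors alike: ME-180 SIE-bla cells stimulated at 40 pM IL-6 for 5 hrs with compound, then dual-emission beta-lactamase read at 405 nm excitation.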

[17] = molecular target: Cytochrome P450 2D6 (Homo sapiens) (UniProt P10635); experiment: qHTS Assay for Inhibitors and Substrates of Cytochrome P450 2D6 (AID 891; active = well fitted curve in the direction sought with a large enough effect; an effect the other way counts as inactive or inconclusive; note: potency is the fitted concentration of half-maximal effect; nearly all actives have a fitted effect of over 60% in size); conditions: recombinant CYP2D6, luciferin-ME EGE luminescence; series mostly up to 57.1 µM
How it was run: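 Human CYP2D6 (5 nM) with 30 uM Luciferin-ME EGE (at Km) in 100 mM KPO4, compound preincubated 10 min, then NADPH regeneration system for 60 min at room temperature. Luciferin read by luminescence; normalized to 1.43 uM quinidine.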

[18] = molecular target: Cytochrome P450 2C9 (Homo sapiens) (UniProt P11712); experiment: qHTS Assay for Inhibitors and Substrates of Cytochrome P450 2C9 (AID 883; active = well fitted curve in the direction sought with a large enough effect; an effect the other way counts as inactive or inconclusive; note: % is set by controls: 0 for no effect and ±100 for the full control effect; nearly all actives have a fitted effect of over 60% in size); conditions: recombinant CYP2C9, luciferin-H luminescence, 60 min; series mostly up to 57.1 µM
How it was run: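 Human CYP2C9 (10nM) with Luciferin-H at 100uM (its KM) in 25mM KPO4; compound preincubated 10 min at 37C, then NADPH regeneration for 60 min at 37C. Luciferin read by luminescence after detection reagent; normalized to 57uM sulphaphenazole as full inhibition.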

Chain of Lysosomal acid glucosylceramidase (Homo sapiens) (P04062 whole entry, looked up): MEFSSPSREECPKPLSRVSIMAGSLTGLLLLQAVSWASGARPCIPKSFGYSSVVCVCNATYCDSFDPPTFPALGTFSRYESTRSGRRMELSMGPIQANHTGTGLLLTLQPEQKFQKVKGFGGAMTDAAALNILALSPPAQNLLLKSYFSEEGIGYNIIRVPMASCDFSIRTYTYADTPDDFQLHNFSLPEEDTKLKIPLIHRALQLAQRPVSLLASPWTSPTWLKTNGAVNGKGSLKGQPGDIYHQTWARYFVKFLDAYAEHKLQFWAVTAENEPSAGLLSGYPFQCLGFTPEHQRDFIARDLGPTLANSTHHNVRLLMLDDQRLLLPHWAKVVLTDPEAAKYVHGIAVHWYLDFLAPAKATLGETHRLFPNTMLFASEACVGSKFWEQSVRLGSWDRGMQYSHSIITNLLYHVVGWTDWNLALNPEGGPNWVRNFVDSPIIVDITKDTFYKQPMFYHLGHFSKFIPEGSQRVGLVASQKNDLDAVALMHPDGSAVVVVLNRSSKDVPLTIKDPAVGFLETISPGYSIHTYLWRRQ
Chain of Cytochrome P450 3A4 (Homo sapiens) (P08684 whole entry, looked up): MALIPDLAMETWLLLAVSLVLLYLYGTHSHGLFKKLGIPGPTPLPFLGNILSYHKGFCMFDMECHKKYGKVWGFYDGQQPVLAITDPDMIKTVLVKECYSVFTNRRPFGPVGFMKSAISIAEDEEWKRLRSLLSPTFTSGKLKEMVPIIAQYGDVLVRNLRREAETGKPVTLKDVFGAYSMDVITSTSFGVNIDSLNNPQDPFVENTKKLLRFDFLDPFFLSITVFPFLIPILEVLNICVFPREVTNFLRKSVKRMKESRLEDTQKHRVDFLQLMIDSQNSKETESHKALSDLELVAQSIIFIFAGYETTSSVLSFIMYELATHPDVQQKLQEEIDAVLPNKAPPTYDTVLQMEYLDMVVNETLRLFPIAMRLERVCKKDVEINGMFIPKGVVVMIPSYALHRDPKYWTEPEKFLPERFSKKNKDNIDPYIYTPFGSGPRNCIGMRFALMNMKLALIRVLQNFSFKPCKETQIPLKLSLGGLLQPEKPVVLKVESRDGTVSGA
Chain of Glucocorticoid receptor (Homo sapiens) (P04150 whole entry, looked up, the tested form may be a part): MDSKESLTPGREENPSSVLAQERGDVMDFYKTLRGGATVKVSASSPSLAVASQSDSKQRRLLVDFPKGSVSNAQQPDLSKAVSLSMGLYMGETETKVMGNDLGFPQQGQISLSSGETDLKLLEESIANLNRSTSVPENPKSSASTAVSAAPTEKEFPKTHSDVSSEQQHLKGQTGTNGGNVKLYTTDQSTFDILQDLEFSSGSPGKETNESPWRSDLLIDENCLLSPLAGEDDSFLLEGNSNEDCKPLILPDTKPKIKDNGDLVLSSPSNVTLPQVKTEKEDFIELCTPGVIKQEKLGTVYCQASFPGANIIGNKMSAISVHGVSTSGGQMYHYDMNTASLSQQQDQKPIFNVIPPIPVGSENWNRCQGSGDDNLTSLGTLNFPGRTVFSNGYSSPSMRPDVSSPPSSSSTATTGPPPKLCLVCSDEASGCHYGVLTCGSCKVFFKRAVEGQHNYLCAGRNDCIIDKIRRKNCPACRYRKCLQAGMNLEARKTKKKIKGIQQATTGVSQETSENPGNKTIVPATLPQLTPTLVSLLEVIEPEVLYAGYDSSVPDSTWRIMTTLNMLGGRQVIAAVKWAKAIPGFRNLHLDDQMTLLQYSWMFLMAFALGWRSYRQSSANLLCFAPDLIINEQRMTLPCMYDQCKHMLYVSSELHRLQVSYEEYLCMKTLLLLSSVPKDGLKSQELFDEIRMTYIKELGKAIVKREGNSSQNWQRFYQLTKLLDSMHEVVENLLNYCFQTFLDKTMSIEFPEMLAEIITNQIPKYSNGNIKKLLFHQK
Chain of 3',5'-cyclic-AMP phosphodiesterase 4B (Homo sapiens) (Q07343 whole entry, looked up): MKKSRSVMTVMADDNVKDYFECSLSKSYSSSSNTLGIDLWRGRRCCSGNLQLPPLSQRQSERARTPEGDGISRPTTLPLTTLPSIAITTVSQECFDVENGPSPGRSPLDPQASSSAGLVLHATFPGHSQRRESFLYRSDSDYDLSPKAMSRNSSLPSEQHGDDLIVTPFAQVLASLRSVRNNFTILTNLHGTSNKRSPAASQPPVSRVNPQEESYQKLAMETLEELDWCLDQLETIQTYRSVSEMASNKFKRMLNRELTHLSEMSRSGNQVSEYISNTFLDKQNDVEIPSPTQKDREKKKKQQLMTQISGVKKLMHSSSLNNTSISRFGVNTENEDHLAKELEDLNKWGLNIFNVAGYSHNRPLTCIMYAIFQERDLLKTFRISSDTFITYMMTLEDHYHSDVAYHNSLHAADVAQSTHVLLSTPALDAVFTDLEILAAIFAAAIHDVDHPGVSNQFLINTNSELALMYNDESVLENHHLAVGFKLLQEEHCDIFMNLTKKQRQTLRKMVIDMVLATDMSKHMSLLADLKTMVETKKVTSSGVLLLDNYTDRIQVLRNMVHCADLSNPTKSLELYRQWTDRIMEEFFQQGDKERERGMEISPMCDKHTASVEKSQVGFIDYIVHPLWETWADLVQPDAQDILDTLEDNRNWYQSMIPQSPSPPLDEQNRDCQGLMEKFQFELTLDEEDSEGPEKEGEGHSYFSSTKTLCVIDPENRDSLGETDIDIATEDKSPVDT
Chain of Cytochrome P450 1A2 (Homo sapiens) (P05177 whole entry, looked up): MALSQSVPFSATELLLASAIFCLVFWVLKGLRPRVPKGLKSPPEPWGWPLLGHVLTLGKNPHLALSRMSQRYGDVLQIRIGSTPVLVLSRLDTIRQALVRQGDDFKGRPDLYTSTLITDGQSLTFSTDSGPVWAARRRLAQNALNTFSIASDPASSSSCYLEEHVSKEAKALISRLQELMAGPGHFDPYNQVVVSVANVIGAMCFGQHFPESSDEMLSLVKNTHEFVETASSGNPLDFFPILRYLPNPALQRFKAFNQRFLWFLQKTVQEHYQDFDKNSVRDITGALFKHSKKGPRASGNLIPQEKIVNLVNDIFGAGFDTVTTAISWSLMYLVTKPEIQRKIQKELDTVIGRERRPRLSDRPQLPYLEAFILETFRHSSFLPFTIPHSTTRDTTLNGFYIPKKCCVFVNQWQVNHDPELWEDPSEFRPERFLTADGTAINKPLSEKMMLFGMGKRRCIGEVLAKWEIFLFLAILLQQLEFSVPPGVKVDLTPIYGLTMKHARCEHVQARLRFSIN
Chain of Cytochrome P450 2D6 (Homo sapiens) (P10635 whole entry, looked up): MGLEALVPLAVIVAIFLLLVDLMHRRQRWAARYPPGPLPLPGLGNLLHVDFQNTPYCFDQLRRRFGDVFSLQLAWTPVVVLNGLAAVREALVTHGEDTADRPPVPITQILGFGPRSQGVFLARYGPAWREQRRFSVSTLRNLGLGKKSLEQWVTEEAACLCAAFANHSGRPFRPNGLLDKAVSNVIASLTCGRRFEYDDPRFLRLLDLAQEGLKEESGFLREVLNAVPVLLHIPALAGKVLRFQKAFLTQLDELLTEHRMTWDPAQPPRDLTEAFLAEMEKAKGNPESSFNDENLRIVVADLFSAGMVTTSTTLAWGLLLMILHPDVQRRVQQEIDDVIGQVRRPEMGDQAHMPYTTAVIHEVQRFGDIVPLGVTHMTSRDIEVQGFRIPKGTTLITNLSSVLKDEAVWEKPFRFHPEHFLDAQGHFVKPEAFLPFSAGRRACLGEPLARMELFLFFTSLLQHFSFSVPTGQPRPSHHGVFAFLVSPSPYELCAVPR
Chain of Ubiquitin carboxyl-terminal hydrolase 1 (Homo sapiens) (O94782 whole entry, looked up): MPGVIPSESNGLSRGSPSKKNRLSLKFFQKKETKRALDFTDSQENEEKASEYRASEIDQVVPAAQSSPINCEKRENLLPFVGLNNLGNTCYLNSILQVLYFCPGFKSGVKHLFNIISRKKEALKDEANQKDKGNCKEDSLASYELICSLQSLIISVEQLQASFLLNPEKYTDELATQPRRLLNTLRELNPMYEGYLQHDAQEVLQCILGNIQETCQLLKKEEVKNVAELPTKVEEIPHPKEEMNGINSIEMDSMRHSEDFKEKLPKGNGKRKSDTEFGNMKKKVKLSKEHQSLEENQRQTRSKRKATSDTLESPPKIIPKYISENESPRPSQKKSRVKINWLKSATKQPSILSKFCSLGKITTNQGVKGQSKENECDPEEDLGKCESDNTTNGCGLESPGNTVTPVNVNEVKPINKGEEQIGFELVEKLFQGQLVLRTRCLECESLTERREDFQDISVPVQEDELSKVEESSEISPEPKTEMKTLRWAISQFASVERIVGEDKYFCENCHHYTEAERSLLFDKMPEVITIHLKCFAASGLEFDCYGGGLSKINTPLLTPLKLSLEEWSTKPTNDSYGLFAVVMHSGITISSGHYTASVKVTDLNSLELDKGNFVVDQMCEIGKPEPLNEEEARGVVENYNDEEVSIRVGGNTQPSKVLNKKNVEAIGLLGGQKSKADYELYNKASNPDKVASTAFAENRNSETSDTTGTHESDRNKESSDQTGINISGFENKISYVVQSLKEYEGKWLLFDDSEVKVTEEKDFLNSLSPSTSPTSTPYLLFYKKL
Chain of Cytochrome P450 2C9 (Homo sapiens) (P11712 whole entry, looked up): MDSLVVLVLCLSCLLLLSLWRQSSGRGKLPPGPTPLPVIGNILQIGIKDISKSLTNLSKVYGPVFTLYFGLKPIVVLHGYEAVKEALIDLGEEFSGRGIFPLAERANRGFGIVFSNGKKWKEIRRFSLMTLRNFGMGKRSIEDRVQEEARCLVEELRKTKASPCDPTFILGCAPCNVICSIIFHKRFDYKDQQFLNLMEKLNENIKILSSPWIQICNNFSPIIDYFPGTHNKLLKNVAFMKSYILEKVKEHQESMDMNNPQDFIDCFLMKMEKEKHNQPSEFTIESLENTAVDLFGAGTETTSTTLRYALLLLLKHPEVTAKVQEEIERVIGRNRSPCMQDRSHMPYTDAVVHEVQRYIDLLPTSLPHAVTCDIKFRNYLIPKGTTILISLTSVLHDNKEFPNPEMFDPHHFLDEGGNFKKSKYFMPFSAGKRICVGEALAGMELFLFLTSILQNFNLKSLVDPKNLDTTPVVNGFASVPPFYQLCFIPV

Row | SMILES | Potency [1] | activity change, negative = inhibition [2] [%] | Potency [3] | Potency [4] [µM] | Potency [5] [µM] | Potency [6] | Potency [7] | Potency [8] | Potency [9] | outcome [10] | Potency [11] | Potency [12] | outcome [13] | Potency [14] | activity change, negative = inhibition [15] [%] | activity, negative = inhibition [16] [%] | activation [9] [%] | Potency [17] | activity change, negative = inhibition [18]
1 | COc1ccc(-c2nc3cnc(N4CCN(C)CC4)nc3n(CCC#N)c2=O)cc1 | > 11.4 µM | 23.4 | inactive | > 9.22 | > 46 | inactive | inactive | inactive | 3.16 µM (active) | inactive |  |  |  |  |  |  |  |  | 
2 | Cc1cnc(CNc2nc(-c3ccc4c(c3)OCO4)nc3ccccc23)cn1 | > 11.4 µM | -3.88 | 2 µM (active) | > 46 | > 46 | inactive |  |  |  | inactive | 0.794 µM (active) | inactive | inactive | inactive |  |  |  |  | 
3 | COc1ccc(Oc2ncc3ncc(=O)n(CCC#N)c3n2)cc1 | > 11.4 µM | -11.3 |  | > 9.22 | > 46 | inactive |  |  |  | inactive |  |  |  |  | -5.59 | -8.02 |  |  | 
4 | O=C(c1ccco1)N1CCC2(CCCN(Cc3ccccc3)C2)CC1 | > 11.4 µM | -8.21 | inactive |  | > 46 | inactive | inactive | inactive |  | inactive |  |  |  |  |  | 10.9 | 3.78 |  | 
5 | O=c1c(-c2ccccc2)nc2cncnc2n1Cc1ccc(F)cc1 | > 11.4 µM | -20 |  | > 9.22 | > 46 | inactive |  |  |  | inactive |  |  |  |  | -1.65 | -6.53 |  |  | 
6 | O=C(c1ccco1)N1CCC2(CCCN(Cc3ccncc3)C2)CC1 | > 11.4 µM | -1.32 | 15.8 µM (active) |  | > 46 | inactive | inactive | inactive |  | inactive | 5.01 µM (active) |  |  |  |  | -14.4 |  | 3.16 µM (active) | 
7 | N#Cc1cccc(NC(=O)N2CCCC3(CCN(C(=O)c4cc(C(F)(F)F)cc(C(F)(F)F)c4)CC3)C2)c1 | > 11.4 µM | -21.5 | 6.31 µM (active) |  | > 46 | inactive |  |  |  | inactive |  |  |  |  |  | -13.7 | -10.4 |  | 
8 | CNc1nc(-c2ccc(N(C)C)cc2)nc2ccccc12 | 6.77 µM (active) | 15.8 | 0.2 µM (active) | > 46 | > 46 | inactive | inactive | inactive |  | inactive |  |  | inactive |  |  |  |  |  | 108% [at 2.29 µM]
